LASV entry inh – blocks Lassa virus binding to or entry into cells; 1.2% of 300,000 active; Potency, µM (series often up to 37.9 µM), usual class: inhibitors; Lassa virus pseudotype entry inhibition, cell reporter; calls by dose curve; tested in HEK293 cells; further: nearly all actives have a fitted effect of over 50% in size
HCV inhibitor – blocks hepatitis C virus; 3.4% of 340,000 active; Huh7.5.1 HCVcc-Cre infection, luciferase reporter, 44 h; Potency, µM (doses to about 41.8 µM), usual class: inhibitors; active means well fitted inhibition curve with a large enough effect; inconclusive means small, poorly fitted or top-dose-only effect, or another doubt; inactive means no such curve, though single readings can be large or run the other way
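Cells (1,000/well) were plated 4 h before compound, then infected with HCVcc-Cre virus (~0.5 moi). After 44 h further culture, infection was read as luciferase luminescence following a 15 min substrate incubation at room temperature.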
FMDV antiviral – blocks foot and mouth disease virus | Potency, µM (doses to about 57.9 µM), usual class: inhibitors | FMDV antiviral cell-based qHTS | 1.2% of 410,000 active; calls by dose curve; tested in HEK293T cells; further: read-out not given here; nearly all actives have a fitted effect of over 45% in size
MARV entry inh – Marburg virus entry inhibition; AID 540276; Potency, µM (series often up to 37.8 µM), actives largely listed as inhibitors; 1.8% of 300,000 active; Marburg virus pseudotyped entry inhibition, cell reporter; calls by dose curve; tested in HEK293 cells
Shiga toxin inh – Shiga toxin inhibition; 9.2% of 290,000 active; inhibition, % at 38.7 µM; Vero cells, Shiga toxin protein synthesis inhibition reporter; in the data active means inhibition mostly above about 28%, no sharp cut-off; inactive means mostly below about 43%
CHX counter – affects cycloheximide protein synthesis inhibition readout, counter-screen. cell reporter, cycloheximide protein synthesis inhibition counterscreen. max response, %. 12% of 300,000 active. AID 2314; in the data active means max response mostly above about 13%, no sharp cut-off; inactive means mostly below about 14%; further: read at 38.3 µM for the half of the compounds with a filed dose
Each line names hits and unclear results; the compound was inactive in the other large screens. In the library only some 13% were active in any assay of this set; here they are far more common.

Cc1ccccc1C(=O)NC(=S)N(Cc1ccccc1)c1ccccn1	none (no result: LASV entry inh, MARV entry inh, Shiga toxin inh, CHX counter)
COc1ccc(-n2cc(CNCCc3cnc[nH]3)c(-c3cccc(F)c3)n2)cc1	LASV entry inh inconclusive, HCV inhibitor inconclusive, CHX counter 41
COc1ccc(C2CC(C(F)(F)F)n3ncc(C(=O)NCc4cccnc4)c3N2)cc1OC (centres undefined)	none
COC1=C(Nc2ccc(O)cc2)C(=O)c2ccccc2C1=O	LASV entry inh inconclusive, HCV inhibitor inconclusive, MARV entry inh inconclusive, Shiga toxin inh 77.2, CHX counter 28.1
Cc1nn(-c2ccc(N3CCOCC3)nn2)c(C)c1CCC(=O)Nc1ccc(F)cc1	HCV inhibitor inconclusive, CHX counter 21.4 (no result: LASV entry inh, MARV entry inh)
COC(=O)c1ccc(CSc2nnc(-c3c[nH]c4ccccc34)n2-c2ccccc2)cc1	LASV entry inh inconclusive, HCV inhibitor 22.4µM, MARV entry inh inconclusive, Shiga toxin inh active, CHX counter 18.3
Cc1ccc(NC(=S)NCc2ccc(Cl)cc2)c(OC(F)F)c1	none
CC(=O)c1sc(NC(=O)c2cccs2)nc1C	none (no result: LASV entry inh, MARV entry inh)
COc1ccnc(NCc2cccc(C(F)(F)F)c2)c1C#N	none
O=C(CCc1ccccc1)Nc1nnc(-c2ccccn2)o1	none
Cc1ccc(-c2csc(NC(=O)N3CCOCC3)n2)cc1	HCV inhibitor inconclusive, MARV entry inh inconclusive, Shiga toxin inh 111, CHX counter 38
COc1cccc(CN2CCC(C(=O)Nc3ccc(-c4cccc(C)c4)cc3)CC2)c1O	HCV inhibitor 10µM, FMDV antiviral inconclusive (no result: LASV entry inh, MARV entry inh)
O=C(OCc1cn([C@H]2CN(CC3CCCCC3)[C@@H](c3ccc(Cl)cc3)C[C@H]2O)nn1)c1ccccc1	MARV entry inh 14.1µM (no result: LASV entry inh, HCV inhibitor, FMDV antiviral, Shiga toxin inh, CHX counter)
C=C1C[C@@H]2C[C@@H]2CN(S(=O)(=O)c2ccc(C)cc2)[C@@H]1COCc1ccccc1	none (no result: LASV entry inh, HCV inhibitor, MARV entry inh, Shiga toxin inh, CHX counter)
CC1(C)CC(NC(=O)c2ccc(Cl)c(S(=O)(=O)N(Cc3ccccc3)c3ccccc3)c2)CC(C)(C)N1	HCV inhibitor inconclusive, MARV entry inh 8.91µM (no result: Shiga toxin inh, CHX counter)
C=CCNC(=O)COC(=O)c1ccc(C)c(NC(=O)c2ccco2)c1	MARV entry inh inconclusive
CCc1c(C#N)sc(C(N)=O)c1CC	none
COc1cc(/C=N/NC(=O)c2cc(C3CC3)[nH]n2)ccc1O	CHX counter 16 (no result: LASV entry inh, MARV entry inh)
COc1ccc2c(c1)CC/C(=C\c1ccc(OC)c(Cn3nc(C)cc3C)c1)C2=O	LASV entry inh inconclusive, HCV inhibitor 3.98µM, FMDV antiviral inconclusive, MARV entry inh inconclusive
CC(C)Oc1ccc(C(=O)NCc2ccco2)cc1	MARV entry inh inconclusive, Shiga toxin inh 38, CHX counter 29
Cc1ccnc(NC(c2ccccc2)c2ccc3cccnc3c2O)c1 (centres undefined)	LASV entry inh inconclusive, HCV inhibitor 12.6µM, MARV entry inh inconclusive (no result: Shiga toxin inh, CHX counter)
Cc1ccc(C)c(NC(=O)CC(NCCCN2CCOCC2)C(=O)O)c1 (centres undefined)	none (no result: LASV entry inh, HCV inhibitor, FMDV antiviral, Shiga toxin inh, CHX counter)
CCC(C)C(NC(N)=O)C(=O)Nc1ccc(S(=O)(=O)Nc2ccc(OC)cc2)cc1 (centres undefined)	MARV entry inh inconclusive
COc1cccc(CN2CC(C(=O)NCCCc3ccncc3)CCC2=O)c1 (centres undefined)	MARV entry inh inconclusive (no result: HCV inhibitor)
O=C(COc1ccccc1)Nc1nc(-c2ccc(S(=O)(=O)N3CCOCC3)cc2)cs1	LASV entry inh inconclusive, HCV inhibitor inconclusive, FMDV antiviral 14µM, MARV entry inh inconclusive
O=C(Nc1nc2ccc(Br)cc2s1)c1ccco1	LASV entry inh inconclusive, MARV entry inh inconclusive, CHX counter 29.9 (no result: Shiga toxin inh)
CC(=O)Nc1nc2ccc(NC(=O)c3ccco3)cc2s1	HCV inhibitor inconclusive, MARV entry inh inconclusive, Shiga toxin inh 54.9, CHX counter 45.1
COc1ccc(C(=O)NCC(C)(c2ccccc2)c2ccccc2)cc1S(=O)(=O)N1CCOCC1	MARV entry inh inconclusive (no result: Shiga toxin inh, CHX counter)
C=CCn1cccc(C(=O)Nc2ccc(OC)c(Cl)c2)c1=O	Shiga toxin inh 54, CHX counter 24
CC(=O)c1cc(C#N)c(N2CCN(c3ccccc3)CC2)nc1C	none (no result: LASV entry inh, MARV entry inh)
CN1C(=O)NC(=O)[C@]2(Cc3ccccc3N3CCN(c4ccccc4)CC32)C1=O (some centres undefined)	CHX counter 31
CCc1ccc(C(=O)CCC(=O)Nc2cccc(S(=O)(=O)N3CCCCC3)c2)cc1	HCV inhibitor 10µM, MARV entry inh inconclusive (no result: Shiga toxin inh, CHX counter)
O=C(Nc1nc2ccc(Cl)cc2s1)[C@@H]1CCCN1C(=O)c1cccs1	LASV entry inh inconclusive, HCV inhibitor inconclusive, MARV entry inh inconclusive, Shiga toxin inh 81, CHX counter 82
COC(=O)C1=NN(C(=O)c2ccc(Br)cc2)C(O)(C(C)(C)C)C1 (centres undefined)	HCV inhibitor inconclusive
CC(=O)c1ccc(NC(=O)/C(Cl)=C/c2ccccc2)cc1	LASV entry inh inconclusive, MARV entry inh inconclusive, Shiga toxin inh 147, CHX counter 41
COC(=O)C(C)Oc1ccc(-c2nccc(-c3cccs3)n2)cc1 (centres undefined)	HCV inhibitor inconclusive, Shiga toxin inh 51.3, CHX counter 26.6
CCOC(=O)Cc1csc(NC(=S)NC(=O)c2ccccc2)n1	none
Cc1ccc(-c2nc3n(n2)Cc2ccccc2-3)cc1	LASV entry inh inconclusive, MARV entry inh inconclusive, CHX counter 19.6
CCCCCCN(CCCCCC)C(=O)Cc1c(-c2ccc(F)cc2)[nH]c2ccccc12	LASV entry inh 9.2µM, HCV inhibitor inconclusive, MARV entry inh 9.2µM (no result: Shiga toxin inh, CHX counter)
CCCN(CCC)C(=O)CN1C(=O)CSc2ccc(S(=O)(=O)N3CCC(C)CC3)cc21	none (no result: LASV entry inh, HCV inhibitor, Shiga toxin inh, CHX counter)
CCc1nc2nc(C)cc(Nc3cc(C)ccc3C)n2n1	none (no result: HCV inhibitor, Shiga toxin inh, CHX counter)
CC(C(=O)Nc1ccc(S(=O)(=O)N2CCOCC2)cc1)N1CCN(c2ccccn2)CC1 (centres undefined)	none
CC(C)(C)C1CCC2(CC1)SCC(=O)N2c1ccccc1 (centres undefined)	LASV entry inh inconclusive (no result: FMDV antiviral)
CC(=O)N1c2ccc(S(=O)(=O)N3CCC(C(=O)Nc4cccc(C(F)(F)F)c4)CC3)cc2CC1C (centres undefined)	HCV inhibitor 2.5µM, FMDV antiviral inconclusive (no result: LASV entry inh, MARV entry inh)
COc1ccc(CCNC(=O)C(=O)NCCC2CCCCN2S(=O)(=O)c2ccccc2)cc1 (centres undefined)	LASV entry inh inconclusive, FMDV antiviral inconclusive (no result: Shiga toxin inh, CHX counter)
CN(C)c1ccc(/C=C2/C(=N\O)C3CCN2CC3)cc1	Shiga toxin inh 89, CHX counter 41
COc1ccc(-c2cc(-c3cc(OC)ccc3O)[nH]n2)cc1	LASV entry inh inconclusive, MARV entry inh inconclusive, Shiga toxin inh 97.4, CHX counter 45.1
O=C1C(=O)N(CCN2CCOCC2)C(c2ccncc2)/C1=C(/O)c1ccc2c(c1)OCO2 (centres undefined)	none
CCC(C)(C)C1CCC2(CC1)NC(=S)N(c1ccccc1)N2 (centres undefined)	Shiga toxin inh 98, CHX counter 35 (no result: LASV entry inh, MARV entry inh)
COc1ccc(NC(=O)COC(=O)c2ccc3c(c2)OCCO3)cc1	none (no result: LASV entry inh, HCV inhibitor, MARV entry inh, Shiga toxin inh, CHX counter)
Cc1ccc(C(=O)Nc2ccc3c(c2)OCO3)o1	Shiga toxin inh 68, CHX counter 31
Cc1ccc(-c2nnc(Nc3cccc(O)c3)c3ccccc23)cc1S(=O)(=O)NCC1CCCO1 (centres undefined)	none (no result: HCV inhibitor, Shiga toxin inh, CHX counter)

Bioassay records from PubChem.
